Assay outcomes from PubChem.
Only some compounds are listed: those with a hit (about 4.5% of all), similar ones and a draw of the others.
Mdm2 MdmX PPI = human Mdm2/MdmX binding inhibition; SaOS-2 split-luciferase Mdm2/MdmX complementation, luminescence; actives 3% (n = 330,000); O15151+Q00987; inhibition, % at 8 µM;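 active = inhibition of at least 50% at 8 µM in the primary screen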
Target sequence (O15151 whole entry, looked up): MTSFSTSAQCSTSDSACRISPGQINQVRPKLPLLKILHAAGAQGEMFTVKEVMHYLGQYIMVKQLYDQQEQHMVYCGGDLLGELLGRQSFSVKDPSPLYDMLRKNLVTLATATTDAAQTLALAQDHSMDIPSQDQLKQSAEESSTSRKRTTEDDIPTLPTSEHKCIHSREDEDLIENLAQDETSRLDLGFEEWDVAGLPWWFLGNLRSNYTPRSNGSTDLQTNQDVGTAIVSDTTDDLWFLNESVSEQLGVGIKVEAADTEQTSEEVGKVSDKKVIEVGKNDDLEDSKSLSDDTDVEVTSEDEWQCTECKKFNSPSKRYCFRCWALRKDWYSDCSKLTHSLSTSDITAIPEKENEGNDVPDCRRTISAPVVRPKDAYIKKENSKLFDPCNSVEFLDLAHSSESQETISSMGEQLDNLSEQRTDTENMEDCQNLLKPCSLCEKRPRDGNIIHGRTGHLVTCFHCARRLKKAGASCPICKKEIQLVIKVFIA
Target sequence (Q00987 whole entry, looked up): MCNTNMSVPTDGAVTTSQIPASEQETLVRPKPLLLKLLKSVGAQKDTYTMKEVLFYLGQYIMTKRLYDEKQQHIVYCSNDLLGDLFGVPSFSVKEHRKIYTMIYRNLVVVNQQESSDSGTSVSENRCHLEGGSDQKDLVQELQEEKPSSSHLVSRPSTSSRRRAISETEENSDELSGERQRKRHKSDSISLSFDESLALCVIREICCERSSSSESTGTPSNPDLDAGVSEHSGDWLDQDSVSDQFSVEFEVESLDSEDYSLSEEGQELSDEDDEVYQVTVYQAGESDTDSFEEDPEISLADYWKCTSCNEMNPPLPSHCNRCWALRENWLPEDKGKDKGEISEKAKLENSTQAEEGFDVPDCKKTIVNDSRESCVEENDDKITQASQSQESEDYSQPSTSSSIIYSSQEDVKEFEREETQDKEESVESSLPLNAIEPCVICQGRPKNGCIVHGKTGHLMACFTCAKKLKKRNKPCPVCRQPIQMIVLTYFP
aSyn 5UTR inh = 5' untranslated region of α-synuclein, MLPCN primary screen. alpha-synuclein 5'UTR reporter, inhibitor activity. inhibition, % (tested at 7.5 µM). actives 0.82% (n = 300,000); in the data active = inhibition above about 60%;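 also: H4 neuroglioblastoma cells stably carrying SNCA 5'UTR luciferase fusion; 0% = DMSO wells and 100% = positive control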
Jurkat NFkB inh = inhibitors of the PMA/ionomycin-induced NF-kB reporter in Jurkat cells. PMA/ionomycin-induced NF-kB luciferase reporter, luminescence. inhibition, % at 4 µM. actives 0.53% (n = 330,000). AID 435003; in the data active = inhibition above about 50%
697 NFkB inh = lowers PMA/ionomycin-induced NF-kB signal in 697 B cells; actives 0.33% (n = 330,000); 697 B-cell NF-kB luciferase reporter, 16 h; AID 435022; inhibition, % at 4 µM; in the data active = inhibition above about 35%
Gli-Sufu antag = blocks Gli-Sufu signaling in a luciferase reporter. Sufu-KO-LIGHT fibroblasts, Gli luciferase reporter luminescence. inhibition, % at 5 µM. actives 0.74% (n = 340,000). AID 588413;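 active = inhibition above about 55%, limit read from the data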;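 also: 0% = DMSO-treated cells and 100% = wells with medium but no cells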
CSC inhib = cancer stem cell inhibition | actives 1.1% (n = 300,000) | cancer stem cell-like cells viability, luminescence | inhibition, % at 7.5 µM; in the data active = inhibition above about 75%; tested in HMLE shEcad cells
Jurkat NFkB conf = lowers PMA/ionomycin-induced NF-kB signal in Jurkat cells; shares compounds with Jurkat NFkB inh; Jurkat NF-kB luciferase, 16 h; inhibition, % at 4 µM; actives 27% (n = 2,700); AID 435020;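 active = inhibition reaching about 45% at 4 µM in either replicate, limit read from the data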;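 also: plate controls were PMA/ionomycin stimulated DMSO wells for no effect and unstimulated DMSO wells for full effect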
697 NFkB conf = lowers PMA/ionomycin-induced NF-kB signal in 697 B cells; shares compounds with 697 NFkB inh; 697 B-cell NF-kB luciferase, 16 h; inhibition, % at 4 µM; actives 35% (n = 2,000); AID 449746; in the data active = inhibition mostly above about 28%, no sharp cut-off; inactive = mostly below about 22%
Mdm2 MdmX conf = confirmation of human Mdm2/MdmX interaction inhibitors; shares compounds with Mdm2 MdmX PPI; Mdm2-MdmX binding, luminescent assay; inhibition, % at 8 µM; actives 55% (n = 10,000); AID 489028; in the data active = inhibition above about 40%
FLuc counter = counter-screen for Mdm2/MdmX inhibitors: full-length luciferase; inhibition, % at 8 µM; shares compounds with Mdm2 MdmX PPI; SaOS-2 full-length luciferase counterscreen, luminescence; AID 504607; actives 77% (n = 6,200);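 active = mean inhibition at 8 µM reaching about 37%, which flags the compound as non-specific, limit read from the data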;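 also: p53-null SaOS-2 cells with luciferase driven by a doxycycline-inducible promoter; compound on cells about two nights before reading with doxycycline added after day one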
Starred values were filed as active, the others as inactive; · = no result given; + = active, no number.

SMILES | Mdm2 MdmX PPI | aSyn 5UTR inh | Jurkat NFkB inh | 697 NFkB inh | Gli-Sufu antag | CSC inhib | Jurkat NFkB conf | Mdm2 MdmX conf | FLuc counter | others
COc1ccc(/C=C2\SC(=S)N(CCCC(=O)Nc3ccc(O)cc3)C2=O)cc1 | 76* | 78* | -5 | 69* | 39 | 53 | · | 66* | 54* | 697 NFkB conf=75*
CCN(c1ccccc1)S(=O)(=O)c1ccc2c(c1)CC(C)N2C(=O)C1CC1 (stereo not drawn) | 26 | 0 | 3 | -18 | 22 | -17 | · | · | ·
CN1CCC(NCCC(c2ccc(F)cc2)c2ccc(Cl)cc2)CC1 (stereo not drawn) | 100* | 22 | 72* | 19 | 25 | 35 | 29 | 98* | 59*
CCCN(CCC)c1ncnc2c1cnn2-c1ccc(OC)cc1 | -2 | -77 | -161 | -349 | -56 | 55 | -103 | · | · | 697 NFkB conf=-363
COc1cc2nc(N(CCCN(C)C)C(=O)c3ccc(S(=O)(=O)N(C)C4CCCCC4)cc3)sc2cc1OC | 17 | -12 | -3 | -3 | 32 | 0 | · | · | ·
Cc1ccc(NC(=O)Nc2ccnc(-c3cccnc3)n2)cc1 | 76* | 110* | 62* | -14 | -22 | 30 | 47* | 71* | 68*
COc1ccc(Nc2nc(N)c(C(=O)c3ccc(OC)cc3)s2)cc1 | 50* | 18 | 50 | -61 | 6 | 46 | 14 | 59* | 60*
Clc1ccc(CSc2nncn2-c2ccc3c(c2)OCCO3)cc1 | 51* | 66* | 58* | -46 | 7 | 75 | 44 | 60* | 48*
CCOc1ccc(C(=O)COC(=O)Cc2n[nH]c(=O)c3ccccc23)cc1 | 57* | -87 | 55* | -7 | -6 | 56 | 8 | 75* | 51*
Cc1cc([N+](=O)[O-])ccc1NC(=O)CSc1nccc(=O)[nH]1 | 11 | -19 | -6 | 4 | -4 | 5 | · | · | ·
O=C1C=CC(=O)N1c1ccc2c(c1)C(NC(=O)C(F)(F)F)c1ccccc1-2 (stereo not drawn) | · | · | · | · | 8 | · | · | · | ·
CN(C(=O)COC(=O)CNC(=O)c1ccc(Cl)cc1Cl)c1ccccc1 | 5 | 8 | 12 | 8 | -8 | -8 | · | · | ·
CCOc1ccccc1C1CC(=O)Nc2cc(C)c(C)cc21 (stereo not drawn) | 57* | 34 | 52* | -53 | -1 | 32 | 38 | 59* | 54*
Cc1cc(C)nc(/N=C(\N)Nc2ccc(OCc3ccccc3)cc2)n1 | 54* | 12 | 51* | -53 | 23 | 44 | 32 | 35 | ·
CCOCCCNC(=S)Nc1ccc2nc3n(c(=O)c2c1)CCCCC3 | 9 | -9 | 3 | 14 | 2 | -7 | · | · | ·
Cc1cccc2sc(NC(=O)c3cccc(S(=O)(=O)N4CCc5ccccc54)c3)nc12 | 43 | -1 | -2 | -20 | -15 | -1 | · | · | ·
COc1c2c(cc3oc(=O)c4c5ccc(O)cc5oc4c13)OC(C)(C)CC2 | 81* | -199 | -376 | -347 | -17 | -10 | -124 | 63* | + | 697 NFkB conf=-377
CCOC(=O)c1c(NC(=O)COC)sc2c1CCCC2 | 14 | 26 | -20 | -7 | 7 | -1 | · | · | ·
Cc1cc(C)nc(/N=C(\N)Nc2ccc(OCCC(C)C)cc2)n1 | 66* | -6 | 61* | -26 | 26 | 48 | 25 | 49* | 53*
CCCc1cc(C(=O)Nc2ccccc2C(=O)OC)no1 | 1 | -71 | -19 | -18 | 1 | -8 | · | · | ·
COc1ccccc1NC(=O)Cn1nnc(C(=O)NCc2cccs2)c1N | 56* | 86* | 53* | -13 | 3 | 54 | 63* | 64* | 68*
